Where “and” joins values, the source holds several entries; their conditions need not be identical. Identical values can stand only once. Screen size: about 5,500 compounds; about 2,000 (36%) were called active. Roughly 18% stayed inconclusive and do not appear here. The list shows a part of the results. Values without a mark were called inactive. No stated cut-off is given here; in the data, active means normalized growth mostly below about 0.91 (no sharp cut-off); inconclusive means no clear call, values can overlap the other calls; inactive means mostly above about 0.92.
Assay: chemical genetic growth profiling, strain panel (AID 1159580);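 further: tested at 20 µM; growth read once vehicle control cultures reached saturation at 30 °C; 1 = growth at the plate median or of vehicle wells; lower values mean less growth of the strain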
Details: S. cerevisiae deletion strains, growth OD

## CC1(C)O[C@H]2CC(=O)OC[C@]23[C@H]2CC[C@@]4(C)[C@H](c5ccoc5)OC(=O)[C@H]5O[C@]54[C@]2(C)C(=O)C[C@@H]13
Locus YAL013W, strain DEP1, active compounds read low
  normalized growth: 1.02
Locus YAL021C, strain ccr4, active compounds read low
  normalized growth: 0.982
Locus YAL026C, strain drs2, active compounds read low
  normalized growth: 0.99
Locus YAL030W, strain snc1, active compounds read low
  normalized growth: 0.98
Locus YBL061C, strain skt5, active compounds read low
  normalized growth: 0.987
Locus YBR009C, strain hhf1, active compounds read low
  normalized growth: 0.968
Locus YBR021W, strain FUR4, active compounds read low
  normalized growth: 1.21 [resistant] (active)
Locus YBR023C, strain chs3, active compounds read low
  normalized growth: 0.995
Locus YBR171W, strain sec66, active compounds read low
  normalized growth: 0.964
Locus YBR229C, strain ROT2, active compounds read low
  normalized growth: 1.01
Locus YBR231C, strain swc5, active compounds read low
  normalized growth: 1
Locus YBR279W, strain paf1, active compounds read low
  normalized growth: 0.992
Locus YCL011C, strain gbp2, active compounds read low
  normalized growth: 0.98
Locus YCL016C, strain dcc1, active compounds read low
  normalized growth: 0.99
Locus YCL029C, strain bik1, active compounds read low
  normalized growth: 0.976
Locus YCL061C, strain MRC1, active compounds read low
  normalized growth: 0.974
Locus YCL069W, strain vba3, active compounds read low
  normalized growth: 0.969
Locus YCR088W, strain abp1, active compounds read low
  normalized growth: 0.984
Locus YDL005C, strain med2, active compounds read low
  normalized growth: 0.962
Locus YDL035C, strain GPR1, active compounds read low
  normalized growth: 1.02
Locus YDL040C, strain nat1, active compounds read low
  normalized growth: 0.984
Locus YDL074C, strain BRE1, active compounds read low
  normalized growth: 0.992
Locus YDL101C, strain DUN1, active compounds read low
  normalized growth: 0.985
Locus YDL134C, strain PPH21, active compounds read low
  normalized growth: 1.01
Locus YDL185W, strain tfp1, active compounds read low
  normalized growth: 0.962
Locus YDL192W, strain arf1, active compounds read low
  normalized growth: 0.988
Locus YDR001C, strain nth1, active compounds read low
  normalized growth: 0.984
Locus YDR069C, strain doa4, active compounds read low
  normalized growth: 0.989
Locus YDR101C, strain arx1, active compounds read low
  normalized growth: 0.998
Locus YDR137W, strain rgp1, active compounds read low
  normalized growth: 1.01
Locus YDR150W, strain NUM1, active compounds read low
  normalized growth: 0.994
Locus YDR159W, strain sac3, active compounds read low
  normalized growth: 0.99
Locus YDR162C, strain NBP2, active compounds read low
  normalized growth: 1.02
Locus YDR195W, strain ref2
  normalized growth: 0.967
Locus YDR297W, strain sur2, active compounds read low
  normalized growth: 1.01
Locus YDR318W, strain mcm21, active compounds read low
  normalized growth: 0.994
Locus YDR334W, strain swr1, active compounds read low
  normalized growth: 0.958
Locus YDR335W, strain msn5, active compounds read low
  normalized growth: 0.986
Locus YDR388W, active compounds read low
  normalized growth: 1.01
Locus YDR392W, strain spt3, active compounds read low
  normalized growth: 0.986
Locus YDR502C, strain sam2, active compounds read low
  normalized growth: 0.99
Locus YEL003W, strain gim4, active compounds read low
  normalized growth: 0.981
Locus YEL037C, strain rad23, active compounds read low
  normalized growth: 0.971
Locus YEL061C, strain CIN8 (second series), active compounds read low
  normalized growth: 0.991
Locus YEL061C, strain CIN8, active compounds read low
  normalized growth: 1
Locus YER015W, strain faa2, active compounds read low
  normalized growth: 0.989
Locus YER016W, strain bim1, active compounds read low
  normalized growth: 0.98
Locus YER110C, active compounds read low
  normalized growth: 0.975
Locus YER111C, strain swi4, active compounds read low
  normalized growth: 0.95
Locus YER155C, strain BEM2 (second series), active compounds read low
  normalized growth: 0.952
Locus YER155C, strain BEM2, active compounds read low
  normalized growth: 0.995
Locus YER167W, strain BCK2, active compounds read low
  normalized growth: 1
Locus YFR010W, strain ubp6, active compounds read low
  normalized growth: 0.986
Locus YGL078C, strain dbp3, active compounds read low
  normalized growth: 0.985
Locus YGL086W, strain mad1, active compounds read low
  normalized growth: 0.993
Locus YGL167C, strain pmr1, active compounds read low
  normalized growth: 0.975
Locus YGL173C, strain kem1, active compounds read low
  normalized growth: 0.982
Locus YGL227W, strain vid30, active compounds read low
  normalized growth: 0.987
Locus YGL240W, strain doc1, active compounds read low
  normalized growth: 0.962
Locus YGL248W, strain PDE1, active compounds read low
  normalized growth: 1.02
Locus YGL253W, strain hxk2, active compounds read low
  normalized growth: 1.01
Locus YGR135W, strain pre9, active compounds read low
  normalized growth: 1
Locus YGR229C, strain SMI1, active compounds read low
  normalized growth: 1.04
Locus YGR252W, strain gcn5, active compounds read low
  normalized growth: 1.07
Locus YHR013C, strain ard1, active compounds read low
  normalized growth: 0.95
Locus YHR027C, strain rpn1, active compounds read low
  normalized growth: 0.993
Locus YHR030C, strain SLT2, active compounds read low
  normalized growth: 1 and 1.01
Locus YHR079C, strain IRE1 (second series), active compounds read low
  normalized growth: 0.98
Locus YHR079C, strain IRE1, active compounds read low
  normalized growth: 1.03
Locus YHR094C, strain hxt1, active compounds read low
  normalized growth: 0.984
Locus YHR129C, strain ARP1, active compounds read low
  normalized growth: 1
Locus YHR142W, strain chs7, active compounds read low
  normalized growth: 0.973
Locus YHR200W, strain rpn10, active compounds read low
  normalized growth: 0.987
Locus YIL066C, strain RNR3, active compounds read low
  normalized growth: 1.02
Locus YIL073C, strain SPO22, active compounds read low
  normalized growth: 0.932
Locus YIL125W, strain kgd1, active compounds read low
  normalized growth: 0.997
Locus YIR030C, strain dcg1, active compounds read low
  normalized growth: 0.984
Locus YJL092W, strain hpr5, active compounds read low
  normalized growth: 0.962
Locus YJL095W, strain BCK1 (second series), active compounds read low
  normalized growth: 0.966
Locus YJL095W, strain BCK1, active compounds read low
  normalized growth: 0.985 and 1.03
Locus YJL115W, strain asf1, active compounds read low
  normalized growth: 0.95
Locus YJL129C, strain trk1, active compounds read low
  normalized growth: 0.973
Locus YJL134W, strain LCB3, active compounds read low
  normalized growth: 1
Locus YJL154C, strain vps35, active compounds read low
  normalized growth: 0.975
Locus YJL164C, strain tpk1, active compounds read low
  normalized growth: 0.986
Locus YJL166W, strain qcr8, active compounds read low
  normalized growth: 0.979
Locus YJL168C, strain set2, active compounds read low
  normalized growth: 0.989
Locus YJL187C, strain SWE1 (second series), active compounds read low
  normalized growth: 0.996
Locus YJL187C, strain SWE1, active compounds read low
  normalized growth: 0.967
Locus YJR043C, strain POL32, active compounds read low
  normalized growth: 1.05
Locus YJR066W, strain TOR1, active compounds read low
  normalized growth: 0.946
Locus YJR075W, strain HOC1, active compounds read low
  normalized growth: 0.989
Locus YKL009W, strain mrt4, active compounds read low
  normalized growth: 0.963
Locus YKL068W, active compounds read low
  normalized growth: 0.987
Locus YKL085W, strain MDH1 (second series), active compounds read low
  normalized growth: 0.992
Locus YKL085W, strain MDH1, active compounds read low
  normalized growth: 0.992
Locus YKL160W, strain elf1, active compounds read low
  normalized growth: 1
Locus YKR001C, strain vps1, active compounds read low
  normalized growth: 0.985
Locus YKR026C, strain gcn3, active compounds read low
  normalized growth: 0.998
Locus YKR091W, strain srl3, active compounds read low
  normalized growth: 0.98
Locus YLL001W, strain dnm1, active compounds read low
  normalized growth: 0.959
Locus YLL026W, active compounds read low
  normalized growth: 0.988
Locus YLL041C, strain sdh2, active compounds read low
  normalized growth: 0.97
Locus YLR027C, strain aat2, active compounds read low
  normalized growth: 0.965
Locus YLR039C, strain RIC1, active compounds read low
  normalized growth: 1.01
Locus YLR058C, strain SHM2, active compounds read low
  normalized growth: 1
Locus YLR102C, strain apc9, active compounds read low
  normalized growth: 0.983
Locus YLR113W, strain HOG1, active compounds read low
  normalized growth: 1.04
Locus YLR221C, strain rsa3, active compounds read low
  normalized growth: 1
Locus YLR258W, strain gsy2, active compounds read low
  normalized growth: 0.996
Locus YLR262C, strain YPT6 (second series), active compounds read low
  normalized growth: 1.01
Locus YLR262C, strain YPT6, active compounds read low
  normalized growth: 1
Locus YLR268W, strain sec22, active compounds read low
  normalized growth: 0.961
Locus YLR320W, strain mms22, active compounds read low
  normalized growth: 0.992
Locus YLR330W, strain CHS5, active compounds read low
  normalized growth: 0.998
Locus YLR342W, strain FKS1 (second series), active compounds read low
  normalized growth: 1.07
Locus YLR342W, strain FKS1, active compounds read low
  normalized growth: 0.975
Locus YLR357W, strain rsc2, active compounds read low
  normalized growth: 0.99
Locus YLR370C, strain arc18, active compounds read low
  normalized growth: 0.97
Locus YLR371W, strain rom2, active compounds read low
  normalized growth: 0.98
Locus YLR384C, strain iki3, active compounds read low
  normalized growth: 0.999
Locus YLR418C, strain cdc73, active compounds read low
  normalized growth: 0.994
Locus YML016C, strain PPZ1, active compounds read low
  normalized growth: 1.01
Locus YML032C, strain rad52, active compounds read low
  normalized growth: 1.01
Locus YML120C, strain ndi1, active compounds read low
  normalized growth: 0.969
Locus YML124C, strain tub3, active compounds read low
  normalized growth: 0.99
Locus YMR058W, strain fet3, active compounds read low
  normalized growth: 0.974
Locus YMR078C, strain ctf18, active compounds read low
  normalized growth: 0.982
Locus YMR125W, strain sto1, active compounds read low
  normalized growth: 0.985
Locus YMR129W, active compounds read low
  normalized growth: 0.99
Locus YMR205C, strain PFK2, active compounds read low
  normalized growth: 1.01
Locus YMR223W, strain ubp8, active compounds read low
  normalized growth: 0.994
Locus YMR231W, strain pep5, active compounds read low
  normalized growth: 0.981
Locus YMR263W, strain SAP30, active compounds read low
  normalized growth: 0.985
Locus YMR307W, strain GAS1, active compounds read low
  normalized growth: 1.04
Locus YNL067W, strain RPL9B, active compounds read low
  normalized growth: 0.961
Locus YNL071W, strain lat1, active compounds read low
  normalized growth: 0.995
Locus YNL128W, strain TEP1, active compounds read low
  normalized growth: 0.993
Locus YNL153C, strain GIM3, active compounds read low
  normalized growth: 0.994
Locus YNL183C, strain NPR1, active compounds read low
  normalized growth: 0.934
Locus YNL209W, strain ssb2, active compounds read low
  normalized growth: 0.979
Locus YNL233W, strain BNI4, active compounds read low
  normalized growth: 0.997
Locus YNL248C, strain rpa49, active compounds read low
  normalized growth: 0.979
Locus YNL250W, strain rad50, active compounds read low
  normalized growth: 0.932
Locus YNL271C, strain bni1, active compounds read low
  normalized growth: 0.987
Locus YNL298W, strain CLA4, active compounds read low
  normalized growth: 1
Locus YNL307C, strain MCK1, active compounds read low
  normalized growth: 0.983
Locus YNL322C, strain KRE1 (second series), active compounds read low
  normalized growth: 0.959
Locus YNL322C, strain KRE1, active compounds read low
  normalized growth: 0.997
Locus YNR049C, strain mso1, active compounds read low
  normalized growth: 0.956
Locus YNR052C, strain pop2, active compounds read low
  normalized growth: 0.994
Locus YOL006C, strain TOP1, active compounds read low
  normalized growth: 0.922
Locus YOL012C, strain htz1
  normalized growth: 0.665
Locus YOL147C, strain pex11, active compounds read low
  normalized growth: 0.998
Locus YOR001W, strain rrp6, active compounds read low
  normalized growth: 0.995
Locus YOR061W, strain CKA2, active compounds read low
  normalized growth: 1.01
Locus YOR069W, strain VPS5, active compounds read low
  normalized growth: 1
Locus YOR070C, strain gyp1, active compounds read low
  normalized growth: 0.992
Locus YOR080W, strain dia2, active compounds read low
  normalized growth: 0.961
Locus YOR083W, strain WHI5, active compounds read low
  normalized growth: 0.975
Locus YOR106W, strain vam3, active compounds read low
  normalized growth: 1.01
Locus YOR136W, strain idh2, active compounds read low
  normalized growth: 0.985
Locus YOR144C, strain elg1, active compounds read low
  normalized growth: 1.01
Locus YOR184W, strain ser1, active compounds read low
  normalized growth: 0.988
Locus YOR231W, strain MKK1, active compounds read low
  normalized growth: 1.04
Locus YOR265W, strain rbl2, active compounds read low
  normalized growth: 0.984
Locus YOR270C, strain vph1, active compounds read low
  normalized growth: 0.988
Locus YOR290C, strain snf2, active compounds read low
  normalized growth: 0.973
Locus YOR316C, strain cot1, active compounds read low
  normalized growth: 0.992
Locus YPL051W, strain arl3, active compounds read low
  normalized growth: 0.986
Locus YPL078C, strain atp4, active compounds read low
  normalized growth: 0.97
Locus YPL106C, strain sse1, active compounds read low
  normalized growth: 0.939
Locus YPL240C, strain hsp82, active compounds read low
  normalized growth: 0.992
Locus YPL256C, strain CLN2, active compounds read low
  normalized growth: 1.01
Locus YPR119W, strain clb2, active compounds read low
  normalized growth: 0.994
Locus YPR141C, strain kar3, active compounds read low
  normalized growth: 0.991
Locus YPR163C, strain tif3, active compounds read low
  normalized growth: 1
Locus YPR167C, strain met16, active compounds read low
  normalized growth: 0.989
Strain wtn01, active compounds read low
  normalized growth: 0.974
